# Only some compounds are listed: those with a hit (about 19% of all), similar ones and a draw of the others.
# Pf growth 96h – P. falciparum growth inhibition at 96 hour, primary screen for plastid delayed-death inhibitors. P. falciparum luciferase reporter growth, 96 h. 320,000 tested, 6.9% active. Potency, µM (series often up to 28.7 µM), for the others: at the top dose activity change, negative = inhibition, actives largely listed as inhibitors. AID 504834; further: potency means the concentration at half of the fitted maximal effect; on the % scale 0 is the no-effect control and ±100 the full control effect
#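 Plates of compound plus infected erythrocytes (2% hematocrit, 0.05% parasitemia final) incubate 96 hours, 37 C, 5% CO2. Detection reagent added; reduced luminescence from the parasites' luciferase reporter flags inhibition.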
# Marburg entry inh – blocks Marburg virus binding to or entry into cells; 300,000 tested, 1.8% active; Potency, µM (series often up to 37.8 µM), for inactives: top-dose activity change, negative = inhibition, usual class: inhibitors; AID 540276; Marburg virus pseudotyped entry inhibition, cell reporter; calls by dose curve; tested in HEK293 cells; further: potency means the concentration at half of the fitted maximal effect; on the % scale 0 is the no-effect control and ±100 the full control effect
# Pf growth 48h – P. falciparum growth inhibition at 48 hours (one generation); P. falciparum luciferase growth in erythrocytes, 48 h; AID 504832; 310,000 tested, 5.9% active; Potency, µM (highest dose often 28.7 µM), inactives show top-dose activity change, negative = inhibition, actives largely listed as inhibitors; further: potency means the concentration at half of the fitted maximal effect; on the % scale 0 is the no-effect control and ±100 the full control effect
#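 Luciferase-expressing P. falciparum in infected erythrocytes (2% hematocrit, 0.1% parasitemia final) in RPMI 1640/0.5% Albumax were exposed to compound for 48 hours at 37 C, 5% CO2; growth read as luminescence.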
# LASV entry inh – inhibitors of Lassa virus binding or cell entry; 300,000 tested, 1.2% active; Lassa virus pseudotype entry inhibition, cell reporter; Potency, µM (series often up to 37.9 µM), for the others: top-dose activity change, negative = inhibition, most hits filed as inhibitors; AID 540256; calls by dose curve; tested in HEK293 cells; further: potency means the concentration at half of the fitted maximal effect; on the % scale 0 is the no-effect control and ±100 the full control effect; nearly all actives have a fitted effect of over 50% in size
# Shiga inhibitor – Shiga toxin inhibition; 290,000 tested, 9.2% active; inhibition, % at 38.7 µM; Vero cells, Shiga toxin protein synthesis inhibition reporter; in the data active means inhibition mostly above about 28%, no sharp cut-off; inactive means mostly below about 43%; further: 0% is about no effect
# CHX counter – counter-screen hit for Shiga toxin inhibitors, cycloheximide; cell reporter, cycloheximide protein synthesis inhibition counterscreen; max response, %; 300,000 tested, 12% active; AID 2314; in the data active means max response mostly above about 13%, no sharp cut-off; inactive means mostly below about 14%; further: read at 38.3 µM for the half of the compounds with a filed dose; 0% is about no effect
# * hit, by the source's call; i = inactive; ? = inconclusive; · = not tested or not shown; [ ] = another dose, or the depositor's remark. Unless noted, the call rests on the fitted dose curve; in most records, active means well fitted inhibition curve with a large enough effect; inconclusive means small, poorly fitted or top-dose-only effect, or another doubt; inactive means no such curve, though single readings can be large or run the other way.
SMILES,Pf growth 96h,Marburg entry inh,Pf growth 48h,LASV entry inh,Shiga inhibitor,CHX counter
O=C1CCN(CCc2ccccc2)CCN1[C@H](CO)c1ccccc1,?,·,?,·,-4,-1
COC(=O)CSc1ccc(-c2nc3ccc(C)cc3[nH]2)cn1,-27%,10%,·,12%,13,20*
CCCN(CCC)CCCNC(=O)CCNS(=O)(=O)c1ccc(Br)cc1,11%,?,?,8%,-6,-2
COc1ccc(OCCOc2ccc(C)nc2[N+](=O)[O-])cc1,110%,?,157%,15%,93*,49*
COc1cc(OC)cc(C(=O)NC2CCCCCCC2)c1,8%,-20%,10%,-8%,36,10
Cc1ccccc1NCCC(=O)Nc1ccc(Cl)cc1,30%,8%[46.1 µM],16%,13%[46.1 µM],46,6
Cc1ccc(OCC(=O)O/N=C(\N)c2ccncc2)c(C)c1,165%,3%,76%,?,114*,33*
O=C(NCCc1nnc2ccc(NCc3ccc(F)cc3)nn12)c1ccccc1,?,·,?,·,10,-2
COc1ccc(/C=N/NC(=O)CNc2ccc(Br)cc2)c(C(=O)O)c1OC,55%,9%[46.1 µM],?,7%[46.1 µM],32,8
CC1(C)CC(=O)C/C(=N/Nc2nc3ccccc3s2)C1,?,·,?,·,43*,40*
O=C(NCc1cccs1)c1csc2ccccc12,50%,17%,63%,?,33,25*
COc1ccc(N2CCc3c(C)nc4c(OC)cc(OC)cc4c32)cc1,?,?,?,?,3,-1
O=C1NC(c2ccc(Cl)c([N+](=O)[O-])c2)Nc2ccccc21 (stereo not drawn),?,·,?,·,-8,0
COc1ccc(C(=O)Nc2nnc(SCC(=O)NCc3ccco3)s2)cc1OC,?,9%,16%,?,12,10
Cc1cccc(NC(=O)[C@@H](NC(=O)[C@@H]2Cc3ccccc3CN2)C(C)C)c1,9%,·,-30%,·,10,5
COC(=O)c1cc(NC(=O)CCc2c(C)nc3c(c(C)nn3C(C)(C)C)c2C)cc(C(=O)OC)c1,·,-8%[46.1 µM],·,21%[46.1 µM],·,·
CCCN(C(=O)C(=O)Nc1ccc2nc3n(c(=O)c2c1)CCCCC3)c1ccc(OCC)cc1,-9%,?,0.12µM*,-24%[46.1 µM],14,6
C/C(CCc1ccccc1)=N\NC(=O)c1ccccc1,22%,1%,33%,-3%,90*,30*
COc1ccccc1-n1c(SCC(=O)N2CCCC2)nnc1-c1ccccc1,21%,?,-7%,-21%,-2,-3
CCc1ccc(CNC(=O)c2ccc3nc(C4CCCCC4)oc3c2)nc1,-6%,·,?,·,33*,46*
O=C(c1cc(C2CC2)nn1-c1ccccc1)N1CCN(S(=O)(=O)c2c(F)cccc2F)CC1,?,?,7.4µM*,?,·,·
CSc1cccc(NC(=O)Nc2ccccc2)c1,-2%,16%,47%,0%,95,34*
Cc1onc(-c2c(F)cccc2Cl)c1C(=O)NCCCN1CCOCC1,·,-6%,-16%,13%,-19,-1
CC(CNC(=O)c1ccc2c(c1)OCO2)c1ccc([N+](=O)[O-])cc1 (stereo not drawn),10%,-28%[46.1 µM],-26%,-26%[46.1 µM],12,1
COc1ccc(-c2nnc(SCc3nnc(-c4ccc(Cl)cc4)o3)n2-c2ccccc2)cc1,?,-22%,-30%,17%,57,24*
SMILES,Pf growth 96h,Marburg entry inh,Pf growth 48h,LASV entry inh,Shiga inhibitor,CHX counter
Cc1cc(C(=O)NNC(=S)NC2CCCCC2)cs1,5%,·,74%,·,34,17*
COc1ccccc1N1CCN(C(=O)COc2cccc3ccccc23)CC1,27%,-1%,-12%,-3%,-30,8
CCc1cc(SC#N)cc(C)c1NC(=O)CCl,?,?,13µM*,?,15,1
Cc1ccc2cc3cc(C(=O)NCc4ccc5c(c4)OCO5)oc3nc2c1,3.7µM*,?,0%,?,-5,-3
COc1ccc(O)c(/C=N/Nc2nc3ccccc3[nH]2)c1,2%,-19%[46.1 µM],1.9µM*,13%[46.1 µM],82*,49*
O=C(COC(=O)c1nc(Cl)ccc1Cl)NCc1ccc(Cl)cc1,-23%,·,?,·,·,·
CCC(c1nnnn1Cc1ccc(OC)cc1)N(CCCO)Cc1cc2cc3c(cc2[nH]c1=O)OCO3 (stereo not drawn),·,2%,?,?,26,-1
CN(C)c1ccc(CNC(=O)c2cc3cc(S(=O)(=O)N4CCCCC4)ccc3n2C)cc1,·,·,·,10µM*,·,·
S=C1N(c2ccccc2)C(c2ccc(Cl)cc2)N2CCCN12 (stereo not drawn),?,10%,-17%,17%,-32,-2
COc1cc2c(cc1NC(=O)CSc1nccn1C)oc1ccccc12,21%,?,83%,?,68*,43*
NC(=O)CC(NC(=O)Cc1cccc2ccccc12)c1ccc(NCC2CC2)c([N+](=O)[O-])c1 (stereo not drawn),9%,·,-8%,·,-5,-1
O=C(Nc1nc2ccc(S(=O)(=O)N3CCCCC3)cc2s1)c1ccncc1,-19%,-9%,?,13%,2,-4
Cc1c(C)c2ccc(OCC(=O)N[C@@H](Cc3ccccc3)C(=O)O)cc2oc1=O,27%,·,22%,·,-4,0
C/C(=N\NC(=O)c1c(Cl)cnn1C)c1ccc(NC(=O)c2ccc(Br)o2)cc1,?,-3%[46.1 µM],-9%,-16%[46.1 µM],57*,40*
Cc1ccc(NC(=O)c2cncc(Br)c2)c(O)c1,?,?,-28%,?,66*,35*
Cc1nn(-c2ccc(F)cc2F)c(=O)c2noc(C)c12,-18%,·,81%,·,11,-2
O=C(c1cc2cc(Cl)ccc2o1)N1CCCC1,?,3%[46.1 µM],?,-2%,89*,49*
O=C(Cc1ccccc1)NCC(=O)Nc1cccc(Br)c1,?,-1%[46.1 µM],10%,0%[46.1 µM],-2,7
Cn1cc(Cl)cc(C(=O)Nc2ccccc2)c1=O,119%,·,100%,·,59*,34*
Cc1ccc(C2(C)NC(=O)N(CC(=O)Nc3ccc(Cl)c(S(=O)(=O)N4CCCCC4)c3)C2=O)cc1 (stereo not drawn),?,11µM*,?,-27%,·,·
Cc1nn(CC(=O)NNC(=O)c2ccccc2F)c([N+](=O)[O-])c1Br,9%,13%[46.1 µM],12%,-8%[46.1 µM],-17,-3
CCOC(=O)C(CC)Sc1nc2c(c(=O)[nH]c(=O)n2C)n1CCc1ccccc1 (stereo not drawn),12µM*,1%,10µM*,?,-19,-2
CCCCCCCNC1=CC(=O)CC(c2ccco2)C1 (stereo not drawn),10µM*,-11%,2.3µM*,5%,13,19*
CCOC(=O)c1c(NC(=O)/C=C/c2ccc(OCC)cc2)sc(C(C)=O)c1C,·,8%[46.1 µM],·,10%[46.1 µM],·,·
O=C(Nc1ccccc1)Nc1cccc2cccnc12,·,?,100%,?,122*,36*
O=C(Nc1ccc(F)c(F)c1)NC1CCCCC1,0%,?,64%,?,50*,30*

# Screening results as filed in PubChem BioAssay.
